Results filed as inconclusive are left out. A call without a number means that no potency is given here. The source made the active and inactive calls. Calls come from the whole dose curve; as a rule, active = well fitted activation curve with a large enough effect; inconclusive = small, poorly fitted or top-dose-only effect; inactive = no such curve, though single readings can be large or run the other way.
assay: qHTS Assay for Rab9 Promoter Activators: Initial hit validation from the primary screen; settings: Huh7 Rab9 promoter luciferase reporter, 24 h; series mostly up to 46.1 µM
Description: NIH Chemical Genomics Center [NCGC] NIH Molecular Libraries Probe Production centers Network [MLPCN] MLPCN Grant: MH089537-01 Assay Submitter (PI): Yiannis A. Ioannou NCGC Assay Overview: Niemann Pick Type C (NPC) is a rare neurodegenerative lipidosis that is characterized by lipid storage in the endosomal/lysosomal system. Treatment modalities for this devastating disease are currently non-existent due to the severe obstacles associated with accessing the central nervous system with proteins or genes (Ioannou, 2000). We have developed a new paradigm, termed "Orphan Receptor Bypass Therapy" (ORByT), to address these disorders. This paradigm posits the existence of endogenous "suppressor" proteins whose expression can dramatically improve LSD pathogenesis. The goal is the identification/discovery of small chemical compounds that can modulate the expression of these proteins and provide a new treatment modality for these devastating disorders. One such protein whose overexpression reverses aspects of the NPC phenotype is Rab9. We have developed and optimized a cell based luciferase reporter assay in 1536 well format for the identification of up-regulators of the Rab9 promoter. This assay presents data on the validation of hits from the primary screen.
The Rab9 promoter is cloned in front of the luciferase reporter gene, therefore […] promoter activation results in luciferase expression. Frozen stock of the Rab9 promoter transfected Huh7 cells were obtained from the laboratory of Dr. Yiannis Ioannou (The Mount Sinai School of Medicine, New York, NY). Cells were propagated and maintained at NCGC in medium containing RPMI-1640 supplemented with 10% FBS, 2mM L-glutamine, and 50ug/ml penicillin/streptomycin. Cells were harvested in and plated for assays in OP-MEM I reduced-serum medium supplemented with 10% FBS. The Amplite luciferase reporter gene assay kit was purchased from ABD Bioquest and prepared/stored according to manufacturers recommendations. qHTS Assay Setup: 1.Dispensed 5ul of Huh7 cells stably expressing Rab9-luciferase at a density of 1500 cells per well 1536-well plates. 2.Incubate cells at 37C, 5% CO2, and 95% humidity for 2 hours. 3.Transferred 23nl per well of compound in DMSO solution. 4.Incubated at 37C, 5% CO2, and 95% humidity for 24 hours. 5.Dispensed 3ul per well of Amplite reagent(ABD Bioquest) per well. 6.Incubate at ambient for 10 minutes. 7.Read using the luminescence protocol on the ViewLux plate reader (Perkin Elmer).
Potency is the fitted concentration of half-maximal effect.

Row | Compound | Potency
1 | CNC(=O)Cn1nc(C)c2ccccc2c1=O | inactive
2 | CCOC(=O)c1cc2sccc2n1CC(=O)N1CCCc2ccccc21 | inactive
3 | CC1CCCN(S(=O)(=O)c2ccc(C(=O)Nc3nnc(-c4ccncc4)o3)cc2)C1 (stereo not given) | inactive
4 | CCCOC(=O)Cn1cnc2scc(-c3ccc(OC)cc3)c2c1=O | inactive
5 | Nc1ccccc1C(=O)N/N=C1/C2CN3CCN(C2)CC1(Cc1ccccc1)C3 | inactive
6 | COC(=O)c1ccc(NC(=O)c2ccc3nc(C)sc3c2)cc1 | 560 nM (active)
7 | Cc1ccc(C(=O)NCc2ccc3c(c2)OCO3)cc1C | 25000 nM (active)
8 | CC(=O)[C@@H]1[C@@H](C(=O)c2ccc(C)cc2)[C@]2(C(=O)Nc3ccccc32)[C@H]2C=Cc3cc(F)ccc3N12 | inactive
9 | CC(=O)c1cccc(NC(=O)N2CCOCC2)c1 | inactive
10 | COc1ccc(NC(=O)CCCN2C(=O)C(c3ccccc3)Oc3cccnc32)cc1OC (stereo not given) | inactive
11 | Cc1ccc(N(O)C(=O)NCCCCNC(=O)N(O)c2ccc(C)cc2)cc1 | 15800 nM (active)
12 | COc1ccccc1N(C(=O)c1snc(C(N)=O)c1N)C(C(=O)NC1CCCCC1)c1cccc(OC)c1OC (stereo not given) | inactive
13 | O=S(=O)(c1cccs1)N1CCN(c2ncccn2)CC1 | inactive
14 | COc1ccc(-n2c(N)c(C(=O)NCc3ccco3)sc2=S)cc1 | inactive
15 | O=C(COc1ccccc1F)Nc1ccc(-c2nc3ccccc3s2)cc1 | 223 nM (active)
16 | CC(=O)Nc1ccc(-c2csc(Nc3ncccn3)n2)cc1 | 353 nM (active)
17 | Cc1ccc(S(=O)(=O)/N=C2\C=C(Nc3cccc(C(=O)O)c3)C(=O)c3ccccc32)cc1 | inactive
18 | O=C(CSc1nnc(-c2ccccn2)o1)Nc1ccccc1F | 1120 nM (active)
19 | COCCn1c(SCc2ccc(C(=O)OC)o2)nc2cc(Cl)ccc2c1=O | inactive
20 | Nc1c(N(CCO)C(=O)/C=C/c2ccco2)c(=O)[nH]c(=O)n1Cc1ccccc1 | inactive

Row | Compound | Potency
21 | CCOC(=O)CSc1nc2cc3c(cc2cc1C#N)OCO3 | 888 nM (active)
22 | CCCOP(=O)(c1ccc(N(C)C)cc1)C(O)c1cccnc1 (stereo not given) | inactive
23 | O=C(NCC1CCCO1)C(c1ccc(F)cc1)N(Cc1ccc2c(c1)OCO2)C(=O)c1ccc(CN2CCOCC2)o1 (stereo not given) | inactive
24 | CCOC(=O)c1ccc(-c2nnc(-c3ccc(Cl)cc3Cl)o2)cc1 | 705 nM (active)
25 | O=C(CSc1nnc(-c2ccccn2)o1)Nc1ccccc1Cl | 888 nM (active)
26 | O=C(NNC(=O)C1COc2ccccc2O1)c1ccccc1O (stereo not given) | inactive
27 | Cc1nc2sc(C(=O)OC(C)C)c(N)c2c(C)c1C | 15800 nM (active)
28 | O=C(NC1CCCC1)C(c1ccc(F)cc1)N(C(=O)c1csnn1)c1ccccc1 (stereo not given) | inactive
29 | NCCOc1ccccc1-c1ccccc1 | inactive
30 | COc1cccc(NC(=O)CN2C(=O)CSc3ccc(S(=O)(=O)N4CCC(C)CC4)cc32)c1 | inactive
31 | O=C(c1cc2cc([N+](=O)[O-])ccc2oc1=O)n1cccn1 | inactive
32 | CCCCc1cc(=O)oc2cc(OCC(=O)N3CCOCC3)ccc12 | inactive
33 | CCC(=O)N1c2ccccc2NC2=C(C(=O)CCC2)C1c1ccc(N(C)C)cc1 (stereo not given) | inactive
34 | CCOc1cc(C2C(C#N)=C(N)Oc3n[nH]c(C)c32)ccc1OCCN1CCOCC1 (stereo not given) | inactive
35 | COc1ccccc1C(=O)Nc1nnc(SCC(=O)NC2CCCC2)s1 | 888 nM (active)
36 | O=C(NCCc1ccccc1)c1cc2ncc(Br)cn2n1 | 25000 nM (active)
37 | O=C(CCc1cccc(Cl)c1)NC1CCCN(Cc2ccccc2F)C1 (stereo not given) | inactive
38 | Cc1nn(CCCC(=O)NCc2ccc(F)cc2)c(C)c1[N+](=O)[O-] | inactive
39 | CC(C)C1(CCNC(=O)c2cccs2)CCOC(C)(C)C1 (stereo not given) | inactive
40 | COCCNC(=O)Cn1nc(-c2ccccc2)c2ccccc2c1=O | inactive
